Measurements reported in PubChem BioAssay AID1159580 (chemical genetic matrix, 2015).
Out of some 5,500 compounds screened, about 2,000 (36%) were called active. Another 18% or so got no clear call; they are omitted. Rule as the data show it: active = normalized growth mostly below about 0.91 (no sharp cut-off); inconclusive = no clear call, values can overlap the other calls; inactive = mostly above about 0.92. The list shows a part of the results.

Assay: chemical genetic growth profiling, strain panel (AID 1159580);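 also: tested at 20 µM; growth read once vehicle control cultures reached saturation at 30 °C; 1 = growth at the plate median or of vehicle wells; lower values mean less growth of the strain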
Conditions: S. cerevisiae deletion strains, growth OD

Measured: normalized growth

CN1/C(=C/C=C/c2ccc3ccccc3[n+]2C)C=Cc2ccccc21
active: locus YAR019C, strain CDC15, stronger effect = lower value 0.675 | locus YBL105C, strain PKC1, stronger effect = lower value 0.837 | locus YBR136W, strain MEC1, stronger effect = lower value 0.893 | locus YDL017W, strain CDC7, stronger effect = lower value 0.903 | locus YDL101C, strain DUN1, stronger effect = lower value 0.362 | locus YDL132W, strain cdc53, stronger effect = lower value 0.653 | locus YDL214C, strain PRR2, stronger effect = lower value 0.185 | locus YDR052C, strain DBF4, stronger effect = lower value 0.889 | locus YDR054C, strain cdc34, stronger effect = lower value 0.581 | locus YDR477W, strain SNF1, stronger effect = lower value 0.226 | locus YER123W, strain YCK3, stronger effect = lower value 0.204 | locus YER133W, strain GLC7, stronger effect = lower value 0.18 | locus YFL009W, strain cdc4, stronger effect = lower value 0.684 | locus YFL029C, strain CAK1, stronger effect = lower value 0.603 | locus YFR003C, strain YPI1, stronger effect = lower value 0.883 | locus YFR019W, strain FAB1, stronger effect = lower value 0.217 | locus YFR028C, strain CDC14, stronger effect = lower value 0.885 | locus YGR040W, strain KSS1, stronger effect = lower value 0.215 | locus YGR052W, strain FMP48, stronger effect = lower value 0.212 | locus YGR092W, strain DBF2, stronger effect = lower value 0.148 | locus YHR030C, strain SLT2, stronger effect = lower value 0.177 | locus YHR079C, strain IRE1, stronger effect = lower value 0.182 | locus YHR082C, strain KSP1, stronger effect = lower value 0.224 | locus YHR205W, strain SCH9, stronger effect = lower value 0.132 | locus YJL095W, strain BCK1, stronger effect = lower value 0.208 | locus YJL157C, strain FAR1, stronger effect = lower value 0.174 | locus YJR016C, strain ILV3, stronger effect = lower value 0.828 | locus YJR066W, strain TOR1 (second series), stronger effect = lower value 0.196 | locus YJR066W, strain TOR1, stronger effect = lower value 0.197 | locus YKL048C, strain ELM1, stronger effect = lower value 0.291 | locus YKL067W, strain YNK1, stronger effect = lower value 0.162 | locus YKL101W, strain HSL1, stronger effect = lower value 0.199 | locus YKL193C, strain SDS22, stronger effect = lower value 0.655 | locus YKL203C, strain TOR2, stronger effect = lower value 0.209 | locus YLR113W, strain HOG1, stronger effect = lower value 0.29 | locus YLR133W, strain CKI1, stronger effect = lower value 0.341 | locus YLR403W, strain SFP1, stronger effect = lower value 0.0454 | locus YML070W, strain DAK1, stronger effect = lower value 0.209 | locus YMR001C, strain CDC5, stronger effect = lower value 0.816 | locus YMR205C, strain PFK2 (second series), stronger effect = lower value 0.325 | locus YNL006W, strain LST8, stronger effect = lower value 0.793 | locus YNL020C, strain ARK1, stronger effect = lower value 0.243 | locus YNL161W, strain CBK1, stronger effect = lower value 0.658 | locus YNL183C, strain NPR1, stronger effect = lower value 0.197 | locus YNL207W, strain RIO2, stronger effect = lower value 0.528 | locus YNL222W, strain SSU72, stronger effect = lower value 0.708 | locus YNL307C, strain MCK1 (second series), stronger effect = lower value 0.189 | locus YOL136C, strain PFK27, stronger effect = lower value 0.188 | locus YOR061W, strain CKA2, stronger effect = lower value 0.181 | locus YOR119C, strain RIO1, stronger effect = lower value 0.221 | locus YOR231W, strain MKK1, stronger effect = lower value 0.198 | locus YOR329C, strain SCD5, stronger effect = lower value 0.702 | locus YPL031C, strain PHO85, stronger effect = lower value 0.198 | locus YPL153C, strain RAD53, stronger effect = lower value 0.178 | locus YPL204W, strain HRR25, stronger effect = lower value 0.177 | locus YPL209C, strain IPL1, stronger effect = lower value 0.748 | locus YPL256C, strain CLN2, stronger effect = lower value 0.25 | locus YPR025C, strain CCL1, stronger effect = lower value 0.821 | strain NNK1, stronger effect = lower value 0.536 | strain TSCII, stronger effect = lower value 0.604
inactive: locus YBR135W, strain CKS1, stronger effect = lower value 0.901 | locus YBR160W, strain CDC28, stronger effect = lower value 0.919 | locus YDL028C, strain MPS1, stronger effect = lower value 0.928 | locus YDL108W, strain KIN28, stronger effect = lower value 0.912 | locus YDR226W, strain ADK1, stronger effect = lower value 0.961 | locus YIL147C, strain SLN1, stronger effect = lower value 0.905 | locus YPR106W, strain ISR1, stronger effect = lower value 0.929 | locus YPR111W, strain DBF20, stronger effect = lower value 0.902

N#C/C(=C\c1c[nH]c2ccccc12)C(=O)c1ccc(O)c(O)c1
inactive: locus YAL013W, strain DEP1, stronger effect = lower value 1.02 | locus YAL040C, strain CLN3, stronger effect = lower value 0.987 | locus YCL061C, strain MRC1 (second series), stronger effect = lower value 1.02 | locus YDR150W, strain NUM1, stronger effect = lower value 1.01 | locus YDR363W, strain ESC2, stronger effect = lower value 1.03 | locus YER002W, strain NOP16, stronger effect = lower value 1.01 | locus YGR078C, strain PAC10, stronger effect = lower value 1.02 | locus YJR075W, strain HOC1, stronger effect = lower value 0.996 | locus YMR307W, strain GAS1, stronger effect = lower value 1.03 | locus YNL175C, strain NOP13, stronger effect = lower value 1 | locus YNL197C, strain WHI3, stronger effect = lower value 1.02 | locus YNL224C, strain SQS1, stronger effect = lower value 1 | locus YNL322C, strain KRE1, stronger effect = lower value 1 | locus YOR083W, strain WHI5 (second series), stronger effect = lower value 0.973 | locus YPL241C, strain CIN2, stronger effect = lower value 1.02
